Structures are written as SMILES.

The experiment can be described thus: basal MM1S mitochondrial membrane potential changes, profiling panel, cell-based, JC-1 fluorescence, 24 h, 100 nL compound (AID 1170). Further: test concentration not given here. As to conditions: higher = more signal.
Regarding `COc1ccc(O[C@H]2C=C[C@@H](c3ccccc3)O[C@@H]2COC(=O)CCC(C)=NOC[C@@H](C)[C@H](OCc2ccccc2)C(C)C)cc1`, the z-score was -0.146.
The figure for `O=C1[C@H]2[C@H]3[C@H](O)[C@H](O)CC(=NOCc4ccccc4)[C@H]3CC[C@H]2C(=O)N1C[C@@H]1CCCO1` is -0.153; for `O=C1O[C@@H](c2ccccc2)[C@@H](c2ccccc2)N2[C@@H](c3ccc(OCCO)cc3)[C@]3(C(=O)Nc4ccc(C#CCCO)cc43)[C@@H](C(=O)N3CCCCCCC3)[C@H]12` it is -0.399; for `CCCCc1nc2c(c3c1C[C@H](C)OC3)CN(CCC(C)C)CC2` it is 0.301.
The figure for `O=C1C2=CC[C@H]3C(=O)N(Cc4ccc5c(c4)OCO5)C(=O)[C@H]3[C@H]2[C@H](O)[C@@H]2O[C@H]12` is -0.398; for `O=C1CCCC=C1C(O)CCOCc1ccccc1` (configuration not stated) it is 0.527; for `COCCCNC(=O)[C@]1(CCC(=O)OC(C)(C)C)N=C(c2ccc(OCCCO)cc2)O[C@@H]1c1ccccc1N=[N+]=[N-]` it is -0.984.
With `COC(=O)[C@@H]1CCCN1C(=O)[C@@H](C)CO` the figure was -1.32; with `COc1ccc([Si](C)(C)[C@H]2[C@H](CCO)O[C@@]3(C(=O)N(Cc4cccc(NC(=O)[C@H](C)O)c4)c4ccccc43)[C@@H]2C)cc1`, -2.35.
Take `CCOC(=O)CCN1C(=O)[C@H]2[C@H]3[C@H](O)[C@H](O)CC(=NOC[C@@H](O)COCc4ccco4)[C@@H]3CC[C@H]2C1=O`: the z-score was -0.49.
With `CC(CCN1CCCCc2nc(C)c(C)cc21)=NOC(C)CN1CCCCc2nc(C)c(C)cc21` (configuration not stated) the figure was -0.16.
`COCCOC(=O)N1C(=O)[C@@]2(c3cc(C#CC4(O)CCCCCC4)ccc31)[C@H](c1ccc(OCCO)cc1)N1[C@H](c3ccccc3)[C@H](c3ccccc3)OC(=O)[C@H]1[C@@H]2C(=O)NC[C@H](O)c1ccccc1` registered a z-score of -1.47.

Source of the values: PubChem BioAssay.
